# Anesthetic bind – candidate novel general anesthetic via apoferritin binding; apoferritin/1-aminoanthracene competitive binding, fluorescence; Potency, µM (top dose mostly 77.5 µM), without a hit: at the top dose activity change, negative = displacement, most hits filed as inhibitors; 350,000 tested, 0.074% active; AID 485281; also: potency is read from the fitted curve at half-maximal effect; % is scaled to controls: 0 for no effect and ±100 for the full control effect; nearly all actives have a fitted effect of over 20% in size
# Target sequence (P02791 2-175 limits assumed): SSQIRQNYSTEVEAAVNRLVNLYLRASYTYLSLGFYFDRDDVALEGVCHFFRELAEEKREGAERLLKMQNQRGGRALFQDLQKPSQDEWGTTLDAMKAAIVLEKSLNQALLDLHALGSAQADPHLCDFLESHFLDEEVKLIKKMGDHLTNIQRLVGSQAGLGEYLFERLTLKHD
#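 10 uM apoferritin + 50% sat. 1-AMA, PBS; cpd 10 min RT; Ex380/Em535 endpoint; normalized to free probe vs complex; 4-param Hill fit; propofol titration as pos. ctrl.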
# CCT chaperon mod – modulators of cytosolic chaperonin (CCT/TRiC) activity. purified chaperonin ATPase assay, HTRF ADP detection, 30 min. activity change, % (concentration not given with the values), hits read low. 360,000 tested, 0.3% active. AID 651819; in the data active = activity change below about -30%; also: % is scaled to controls: 0 for no effect and ±100 for the full control effect
#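 TRiC at 40 or 20 nM final (batch-dependent) in 30 mM Tris pH 7.4, 100 mM KCl, 5 mM MgCl2, 1 mM DTT, with compound at single 76 uM and 10 uM ATP, 30 min at 37 deg C. ADP detected by HTRF Transcreener, 665/615 ratio.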
# ERG Ets-DNA blk – ERG Ets/DNA interaction inhibition | P11308 | fluorescence polarization, His-ERG Ets domain / labelled DNA | Potency, µM (series often up to 76.9 µM), for inactives: top-dose FP activity, negative = inhibition, actives largely listed as inhibitors | 370,000 tested, 0.028% active | AID 624246; active = well fitted inhibition curve with a large enough effect in the polarisation, with a control signal flat; inconclusive = small, poorly fitted or top-dose-only effect, or effect the other way, or a change in a side signal; inactive = no such curve, though single readings can be large or run the other way; the % refers to the polarisation;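 also: polarization taken with two DNA probes labelled with fluorescein and Texas red; potency is read from the fitted curve at half-maximal effect; % of control where 0% means no effect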
# Target sequence (P11308 whole entry, looked up, the tested form may be a part): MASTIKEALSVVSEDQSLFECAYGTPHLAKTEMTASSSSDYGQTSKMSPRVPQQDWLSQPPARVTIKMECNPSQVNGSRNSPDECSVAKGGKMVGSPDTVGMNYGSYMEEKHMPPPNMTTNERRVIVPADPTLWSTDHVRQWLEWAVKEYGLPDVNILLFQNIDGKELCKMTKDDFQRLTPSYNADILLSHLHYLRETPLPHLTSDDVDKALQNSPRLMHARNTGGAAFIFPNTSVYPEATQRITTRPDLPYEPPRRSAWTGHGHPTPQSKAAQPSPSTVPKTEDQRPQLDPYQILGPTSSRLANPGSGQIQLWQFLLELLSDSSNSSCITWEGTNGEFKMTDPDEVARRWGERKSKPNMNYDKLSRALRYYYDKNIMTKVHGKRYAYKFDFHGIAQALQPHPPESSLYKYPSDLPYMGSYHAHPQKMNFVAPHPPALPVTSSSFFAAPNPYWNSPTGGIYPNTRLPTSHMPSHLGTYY
#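 His-tagged ERG Ets domain (1 uM in the protein solution; 300mM KCl, 50mM Tris-HCl, 1mM EDTA, 1mM DTT, pH 7.5) received compound, then a probe mix of 5 nM fluorescein-DNA and 100nM Texas-615-DNA. Fluorescence polarization was read for both dyes.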
# Mm-Cpn inhibitor – blocks the Methanococcus maripaludis chaperonin Mm-Cpn | Potency, µM (doses to about 76.9 µM), for the others: at the highest dose activity, negative = inhibition, hits mostly inhibitors | purified Mm-Cpn ATPase, ADP Transcreener TR-FRET | 330,000 tested, 0.031% active | AID 504842; also: potency is read from the fitted curve at half-maximal effect; % is scaled to controls: 0 for no effect and ±100 for the full control effect; nearly all actives have a fitted effect of over 80% in size
#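 Eu-cryptate anti-ADP/ADP-d2 competition gives a ratio inversely related to ADP. Enzyme at 25 nM was pre-exposed to compound for 10 min, then given 10 uM ATP for 30 min, 37°C throughout.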
# Starred values were filed as active, the others as inactive; u = inconclusive; x = no result given; [ ] = another dose, or the depositor's remark. Compounds with a hit are over-represented: about 0.39% of the library has one in this group of screens. Unless noted, calls follow the shape of the dose curve; as a rule, active = well fitted curve in the direction sought with a large enough effect; inconclusive = small, poorly fitted or top-dose-only effect, or another doubt; inactive = no such curve, though single readings can be large; an effect the other way counts as inactive or inconclusive.
SMILES,Anesthetic bind,CCT chaperon mod,ERG Ets-DNA blk,Mm-Cpn inhibitor
Nc1cc(=O)[nH]c(=S)n1-c1ccccc1,1.3%,1.3,7.4%,1.6%
CN(CC(=O)Nc1ccc2c(c1)OCO2)S(=O)(=O)c1cccs1,-8.4%,-0.1,-4.3%,-0.8%
C=C[C@@H]1CN2CCC1C[C@@H]2C(O)c1ccnc2ccc(OC)cc12 (some centres not stated),-10.8%,x,x,x
Cc1ccc2nc(-c3ccc(SCC(=O)N4CCc5ccccc54)nc3)[nH]c2c1,-8.5%,-43.6*,x,-1.8%
CCOC(=O)c1cnc(SC)nc1Sc1ccccc1Cl,u,1.3,3.8%,0.8%
CCOCCCNC(=O)c1cn(CC)c2ccc(S(=O)(=O)N3CCC(C)CC3)cc2c1=O,-4.5%,-2.8,7.6%,0.7%
COc1ccc(Cn2ccnc2SCC(=O)NC2CCCC2)cc1,35.5µM*,-0.6,11.6%,-1.0%
O=C1N(Cc2cccnc2)C[C@@H]2C[C@@H](c3cccc(OCc4ccccc4)c3)N3CCC[C@@]123,-5.0%,3.4,0.4%,-6.9%
O=C(O)CCN1C(=O)c2ccc(NC(=O)Cc3ccc(Cl)cc3)cc2C1=O,10.6%,-32.2*,-7.5%,0.6%
CC1=C(C(=O)N(C)C)CC(CC(=O)NC(c2ccccc2)c2ccccc2)C(=O)N1Cc1ccccc1 (configuration not stated),x,-47.9*,x,x
COc1ccc2nc(SCC(=O)Nc3cc(C)on3)c(C#N)cc2c1,4.2%,-0.9,1.0%,-2.2%
COc1ccc(N2CCN(c3c4c(nc5nncn35)CCC4)CC2)cc1,-5.5%,x,2.6%,x
O=C(C1CC1)N1CCN=C1SCc1ccccc1,1.6%,3.5,-3.1%,1.4%
O=C(Nc1ccc(NC(=O)c2sc3ccccc3c2Cl)cc1Cl)c1ccco1,-5.3%,-33.5*,4.6%,-0.4%
O=C(C[C@H]1C[C@H](C(=O)N2CCCCC2)[C@@]2(CCc3ccccc3)c3[nH]c4cc(-c5ccco5)ccc4c3CCN2C1=O)NCCC1=CCCCC1,x,-89.1*,15.8%,-2.1%
CC(C)Cc1nnc(NC(=O)c2cccc(S(=O)(=O)N3CCOCC3)c2)s1,x,-59.3*,2.4%,u
CCN(CC)S(=O)(=O)c1ccc(C(=O)NCc2ccc3c(c2)cc(C)n3C)cc1,-21.4%,0.3,31.6µM*,-25.9%
Cc1ccc(CNS(=O)(=O)c2ccc3c(c2)NC(=O)CS3)cc1,-12.1%,-73.6*,5.4%,3.1%
CCOc1ccccc1CNC(=O)CCc1c(C)nn(-c2ccc(N3CCCC3)nn2)c1C,-6.7%,x,0.0%,x
O=[N+]([O-])c1ccccc1S(=O)(=O)NCCC1=CCCCC1,10µM*,-0.1,-1.0%,-19.5%
Cc1csc2nc(COC(=O)CNC(=O)c3ccc(F)cc3)cc(=O)n12,-9.3%,x,-5.0%,x
COc1ccc(OC)c(NC(=O)c2nc(S(=O)(=O)Cc3ccc(F)cc3)ncc2Cl)c1,u,x,-1.1%,x
OC1OC[C@H](O)[C@H](O)[C@H]1O (some centres not stated),5.9%,x,x,x
Cc1nc(-c2cccc(-c3noc(C)n3)c2)no1,-2.8%,-43.7*,-20.0%,2.2%
O=C(CN1CCN(Cc2ccccc2)CC1)N/N=C/c1cccnc1,4.4%,-35.9*,-3.8%,0.1%
SMILES,Anesthetic bind,CCT chaperon mod,ERG Ets-DNA blk,Mm-Cpn inhibitor
C#CCOCCOCCOCCNc1nc(N2CCN(C(=O)[C@H](CCC(=O)O)n3cc(CN)nn3)CC2)nc(N2CCN(C(=O)[C@H](CCC(=O)O)n3cc([C@@H](N)[C@H](C)CC)nn3)CC2)n1,x,-33.4*,-10.5%,-0.2%
C=Cc1ccc(Cn2nc(-c3ccc(C)cc3)ccc2=O)cc1,15.8µM*,1.6,9.3%,-0.9%
CCOC(=O)c1c(C)[nH]c(C)c1S(=O)(=O)N(C)CC(=O)Nc1cccc(C(F)(F)F)c1,2.5%,x,0.3%,x
CC1(C(=O)NS(=O)(=O)c2ccc(Br)cc2)CCN1C(=O)CCc1ccccc1 (configuration not stated),x,-78.9*,x,x
NC(=O)C1CCN(c2nc(-c3ccccc3[N+](=O)[O-])cs2)CC1,x,x,x,-1.7%
CC(C)CN(C(=O)CN1C(=O)NC2(CCc3ccccc32)C1=O)C1CCS(=O)(=O)C1 (configuration not stated),x,0.5,-0.9%,-1.4%
CC(NC(=O)Cn1cnnn1)C12CC3CC(CC(C3)C1)C2 (configuration not stated),u,-90.9*,-1.6%,2.3%
N=c1nc2n(cc1F)C1OC(CO)C(O)C1O2 (configuration not stated),x,-48.0*,-3.4%,x
Oc1ccc(CNCc2ccc3c(c2)OCO3)c2cccnc12,x,x,x,2.3%
Cc1nn(CC(=O)Nc2ccc3c(c2)OCCO3)c(C)c1[N+](=O)[O-],x,-32.5*,4.6%,0.0%
Cc1ccc(NC(=O)N2CCCC(C(=O)O)C2)cc1 (configuration not stated),1.9%,-43.2*,-4.4%,-0.2%
CCOC(CCn1c(SCC(=O)NC2CCCC2)nc2ccccc2c1=O)OCC,-6.3%,-0.9,4.0%,0.1%
NC(=O)Cn1c(O)c(N=NC(=O)CNC(=O)/C=C/c2ccccc2)c2ccccc21,-6.7%,-73.3*,-8.2%,0.8%
Cc1ccc(-c2nn(CCC(=O)Nc3cccnc3)c(=O)c3ccccc23)cc1,0.7%,-64.6*,0.4%,0.6%
CC[C@@H](C)[C@@H](CO[C@@H](Cc1ccccc1)C(=O)N[C@@H](CCS(C)(=O)=O)C(=O)OC(C)C)NC[C@@H](N)CS,2.7%,x,x,x
CCN(C(=O)CN1C(=O)NC2(CCc3ccccc32)C1=O)C1CCS(=O)(=O)C1 (configuration not stated),x,-33.6*,-20.5%,-4.8%
CCCCN(C)CCCNC(=O)c1cn(C)c2ccc(S(=O)(=O)N(C)C3CCCCC3)cc2c1=O,-10.4%,-54.0*,1.7%,2.8%
CS(=O)(=O)n1nc(-c2ccco2)nc1NCc1ccccc1Cl,7.9%,x,0.2%,x
CCOc1ccc(CCNC(=O)c2nc(-c3cccc(F)c3)n3c2CCCCC3)cc1OCC,43.2%,x,1.3%,x
Cc1nn(CC(=O)N2CCC(C)CC2)c(=O)c2cccn12,-5.6%,-55.0*,1.3%,0.0%
COc1cc(C2c3c(oc4ccccc4c3=O)C(=O)N2Cc2ccccc2Cl)ccc1O (configuration not stated),-0.8%,x,0.2%,x
Cc1oc(-c2ccccc2F)nc1CN1CCC(C(=O)NCCC2=CCCCC2)CC1,-14.0%,-51.7*,9.8%,0.4%
COC(=O)c1sccc1NC(=S)N1CCC(C(N)=O)CC1,-5.1%,-1.3,-2.1%,-0.5%
COc1ccc(CC(=O)Nc2c(C(=O)N3CCN(c4ncccn4)CC3)oc3ccccc23)cc1OC,-6.4%,-2.7,-4.7%,0.9%
CC(=O)OCC1OC(n2cnc3c(=O)[nH]cnc32)C(OC(C)=O)C1OC(C)=O (configuration not stated),1.2%,x,x,x
SMILES,Anesthetic bind,CCT chaperon mod,ERG Ets-DNA blk,Mm-Cpn inhibitor
O=C(c1ccc(Cl)cc1Cl)c1ncc(C(F)(F)F)cc1Cl,u,0.4,3.5%,-2.3%
COc1cccc(CNC(=O)Cn2nc(-c3ccc(C)cc3)ccc2=O)c1,u,x,4.9%,x
O=C(CSc1nnc(-c2ccncc2)o1)Nc1cc(F)ccc1F,x,-118.9*,-6.3%,0.1%
Cc1cc2ccccc2n1CCNC(=O)c1ccccc1,u,-0.7,u,39.8µM*
O=C(Cc1ccccc1[N+](=O)[O-])NCCC1=CCCCC1,-13.8%,-3.7,0.0%,1.0%
NCC(=O)N[C@@H](CCCN=C(N)N)C(=O)NCC(=O)N[C@@H](CCC(=O)O)C(=O)N[C@@H](CO)C(=O)O,-10.9%,x,x,x
C/C(Cc1ccccc1)=N\NC(=O)CNC(=O)c1ccc(Cl)cc1,-19.4%,0.8,6.4%,0.3%
